Sampled rows, rich in hits. Any-hit rate of the full collection: about 2.6%.
KLF5 inhibitor: inhibitors of KLF5 expression; DLD-1 KLF5 promoter-luciferase reporter, luminescence; inhibition, % at 5 µM; 290,000 compounds, 0.23% hits; AID 1700;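 active = inhibition above a per-plate limit of that plate's mean compound inhibition plus 3 SD, cut at about 60% in these data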;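 also: 0% = DMSO wells and 100% = LY294002 at 200 µM; higher means less KLF5 promoter-driven luciferase light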
GPR7 antagonist: human neuropeptides B/W receptor 1 antagonism | 290,000 compounds, 1.1% hits | GPR7-expressing cells, fluorescence antagonist assay | inhibition, % at 4.4 µM | P48145; in the data active = inhibition above about 16%, passing the limit was not always enough;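 also: cells stimulated with the agonist NPW; 0% = agonist with vehicle and 100% = vehicle without agonist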
Target sequence (P48145 whole entry, looked up): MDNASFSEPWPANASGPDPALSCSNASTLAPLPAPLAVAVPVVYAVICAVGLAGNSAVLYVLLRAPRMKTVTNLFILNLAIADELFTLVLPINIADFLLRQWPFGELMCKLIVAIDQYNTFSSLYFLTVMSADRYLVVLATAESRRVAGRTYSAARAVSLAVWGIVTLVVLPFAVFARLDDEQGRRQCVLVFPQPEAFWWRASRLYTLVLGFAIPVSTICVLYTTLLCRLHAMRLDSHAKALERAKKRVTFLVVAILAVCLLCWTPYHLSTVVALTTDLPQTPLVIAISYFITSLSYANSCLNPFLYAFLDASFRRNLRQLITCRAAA
IEC-6 tox: kills IEC-6 intestinal cells in KLF5 counter-screen; inhibition, % at 5 µM; IEC-6 cytotoxicity, luminescence viability; 290,000 compounds, 0.78% hits; in the data active = inhibition above about 22%;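 also: 0% = plate median of test compound wells and 100% = cytotoxic reference compound wells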
BaF3 parental: counter-screen for JAK2V617F inhibitors: parental Ba/F3 viability inhibitors; CellTiter-Glo ATP luminescence; 220,000 compounds, 1.1% hits; inhibition, % at 5.6 µM;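 active = inhibition above a per-campaign cutoff, the mean inhibition of all tested compounds plus 3 SD, cut at about 27% in these data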;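 also: 0% = DMSO wells and 100% = JAK Inhibitor I control wells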
Ba/F3 V617F tox: lowers viability of Ba/F3 cells expressing EpoR and JAK2V617F; ATP luminescence; inhibition, % at 5.6 µM; 220,000 compounds, 1.1% hits; AID 1446;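 active = inhibition above the campaign mean plus 3 SD over all tested compounds, cut at about 24% in these data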;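 also: cytokine-independent growth of Ba/F3 cells driven by EpoR plus mutant JAK2; 0% = DMSO-treated cells and 100% = JAK inhibitor I control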
DNA FID counter: displaces DNA intercalator in HCV helicase counter-screen; DNA fluorescent intercalator displacement, fluorescence; 290,000 compounds, 0.17% hits; inhibition, % at 7.9 µM; in the data active = inhibition above about 37%;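 also: 0% = vehicle and 100% = reference compound; higher means more ethidium bromide displaced from hairpin DNA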
BaF3 parental 2: parental Ba/F3 viability inhibition for JAK2V617F counter-screen; 580 compounds, 31% hits; inhibition, % at 5.6 µM; CellTiter-Glo luminescence; cells kept alive by added IL-3; shares compounds with Ba/F3 V617F tox;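 active = cell growth inhibition above the hit limit set in the earlier mutant JAK2 cell screen, cut at about 27% in these data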;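 also: plate controls were DMSO-treated cells for no effect and JAK Inhibitor I control wells for full effect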
JAK2V617F conf: Ba/F3 EpoR-JAK2V617F viability loss, confirmation; shares compounds with Ba/F3 V617F tox; CellTiter-Glo luminescence; inhibition, % at 5.6 µM; 580 compounds, 66% hits; AID 1521;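 active = mean inhibition above the hit cutoff derived in the earlier primary screen, cut at about 25% in these data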;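 also: 0% = DMSO-treated cells and 100% = JAK inhibitor I control wells; higher means lower luminescence from reduced cell ATP and viability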
Active calls of the source: *; / = no result shown.

SMILES	KLF5 inhibitor	GPR7 antagonist	IEC-6 tox	BaF3 parental	Ba/F3 V617F tox	DNA FID counter	BaF3 parental 2	JAK2V617F conf
O=C1c2sc3nc4ccccc4n3c2C(=O)N1c1ccccc1Cl	-61.0	0.8	2.5	5.6	-0.2	-15.4	/	/
CCOC(=O)C(=NC1CCCCC1)NNc1cccc(C(F)(F)F)c1	-16.6	-12.6	7.6	1.7	36.4*	-5.3	-0.3	2.5
CN(C)CC(C)(C)CNS(=O)(=O)c1ccc(Cl)c(Cl)c1	5.9	6.3	9.7	3.7	0.4	9.2	/	/
COc1cccc(/C=N/Nc2ncnc3scc(-c4ccccc4)c23)c1O	79.8*	-8.8	-1.1	26.3	40.6*	-7.5	92.4*	97.7*
Cc1ccc(NC(=O)C2CCN(S(=O)(=O)c3ccc4c(c3)NC(=O)C(C)S4)CC2)c(Cl)c1 (configuration not stated)	-7.1	0.3	-3.4	/	/	-44.5	/	/
Clc1ccc(-n2nnnc2Sc2ncnc3sccc23)cc1	-0.2	10.7	3.5	1.1	26.4*	3.0	1.1	87.6*
O=C(CCl)N=c1sccn1Cc1ccccc1Cl	-8.5	-3.0	100.0*	11.3	98.7*	-4.5	10.1	99.4*
Cc1nn(C)c(C)c1NC(=O)CC12CC3CC(CC(C3)C1)C2	-3.9	-9.1	1.4	9.5	4.9	-12.4	/	/
COc1ccc(-c2nnc(SCC(=O)Nc3ncc(C)s3)n2-c2ccccc2)cc1OC	18.6	2.9	10.1	7.5	85.5*	-39.6	17.7	22.4
O=C(Nc1cccc(Cl)c1)c1ccncc1	-29.8	-5.1	2.4	2.4	-3.3	-1.2	/	/
Oc1c(Cl)cc(Cl)c2cccnc12	-7.0	-14.0	-0.1	5.8	1.5	-0.1	/	/
Cc1ccc(-n2[nH]c(C)c(/C=N/c3ccccn3)c2=O)cc1	-30.3	-13.1	14.4	16.0	10.9	5.8	/	/
CCOC(=O)CSc1nnc(-c2ccc3ncccc3c2)n1C	-21.2	6.6	2.9	-4.7	2.9	-8.0	/	/
Cc1cc(NC(=O)c2sc(Nc3ccc(F)cc3)nc2N)no1	-22.6	-5.1	1.2	23.2	97.7*	2.6	64.7*	98.8*
O=C(Nc1cccc(S(=O)(=O)N2CCCCC2)c1)c1c2c(nc3ccccc13)CCN(Cc1ccccc1)C2	-33.3	-6.5	3.8	8.1	3.9	-11.4	/	/
COc1ccc(OC)c(C2CC(=O)c3c([nH]c(C(=O)OC(C)C)c3C)C2)c1 (configuration not stated)	3.0	4.0	18.5	11.4	68.4*	-12.2	57.5*	89.7*
CCCOc1ccc(Cc2nc(N)nc(N)n2)cc1	-4.1	-4.0	6.1	11.8	39.8*	-0.9	8.4	18.5
CC1CCCN(c2nc(-c3cccnc3)nc3scc(-c4ccccc4)c23)C1 (configuration not stated)	7.3	2.9	2.0	3.0	-3.9	-7.0	/	/
CS(=O)(=O)N1CCc2cc(C(=O)N3CCN(c4cccc(Cl)c4)CC3)ccc21	-14.5	7.6	2.1	/	/	-62.1	/	/
CCCCN(CC)Cc1ccc(CNC(=O)Nc2ccc(F)cc2)o1	2.2	3.0	9.4	15.2	47.9*	3.1	8.2	38.9*
CCOC(=O)Nc1ccc2c(c1)N(C(=O)CCN1CCOCC1)c1ccccc1S2=O (configuration not stated)	-48.0	7.3	9.6	3.6	40.9*	-8.1	-1.6	23.2
CCn1c(SCc2c(F)cccc2Cl)nnc1-c1ccco1	8.5	-4.0	4.2	-0.8	27.2*	-18.9	-2.0	3.6
Oc1c(C(Nc2nc3ccccc3s2)c2ccco2)ccc2cccnc12 (configuration not stated)	-6.8	1.1	0.7	7.4	26.0*	-11.3	35.2*	88.9*
CC1(C)CC(c2nc(-c3ccc(Cl)cc3)cs2)CCS1 (configuration not stated)	-20.7	-6.7	-10.2	2.6	-1.6	2.4	/	/
O=C(CCl)N=c1sccn1Cc1ccc(Cl)cc1Cl	-23.1	6.3	98.7*	-10.0	101.0*	-7.6	20.6	99.3*
SMILES	KLF5 inhibitor	GPR7 antagonist	IEC-6 tox	BaF3 parental	Ba/F3 V617F tox	DNA FID counter	BaF3 parental 2	JAK2V617F conf
COc1ccc(-c2cc(-c3cc(C)ccc3O)[nH]n2)cc1	-60.1	7.2	-3.4	10.3	32.0*	1.4	25.2	79.5*
CCN(CC)c1ccc(/C=N/Nc2nc3ccccc3[nH]2)cc1	-52.2	-20.2	41.1*	-2.0	49.8*	-0.8	4.8	64.3*
O=C1CC(C(=O)N(c2ccc(F)cc2)C(C(=O)NC2CCCC2)c2ccccn2)CS1 (configuration not stated)	5.5	-11.3	2.0	3.1	0.7	-17.7	/	/
C=CCOC(=O)/C=C/C(=O)NC(N)=O	-5.7	-6.5	0.7	-0.8	0.9	-0.9	/	/
Cc1cc(NC(=O)c2cc(-c3ccc(C)c(C)c3)nc3ccccc23)no1	17.3	-9.2	10.5	4.5	62.8*	-10.9	-0.3	-1.2
COc1ccc(-c2[nH]ncc2[C@@H]2C[C@H]3CN(Cc4ccccc4C)C(=O)[C@]34CCCN24)cc1	-19.6	10.6	4.1	12.7	6.5	-3.4	/	/
CSCc1c(C(=O)Nc2ccc3c(c2)OCO3)oc2ccccc12	-62.1	-3.7	4.0	/	/	-18.6	/	/
COC(=O)C(C(=O)OC)C(C)C(C(=O)OC)C(=O)OC	3.5	-4.8	-3.7	11.6	61.0*	-2.3	-6.1	-5.7
CCC(=O)OCC(=O)N=c1sccn1Cc1ccccc1Cl	-35.1	-8.2	-6.5	/	/	-32.7	/	/
COc1cccc(N2CCN(C(=O)c3ccc4nc[nH]c4c3)CC2)c1	-4.4	-13.3	1.3	/	/	-14.7	/	/
Cn1cc(CN2CCN(c3cnccn3)CC2)c(-c2cccc(Cl)c2)n1	-13.9	-10.3	-2.4	-0.7	0.8	-11.9	/	/
COc1ccc(-n2nnnc2S(=O)(=O)CC(=O)N2CCCCC2)cc1	0.4	5.4	9.9	0.5	26.9*	-7.1	23.5	87.9*
CCCOc1ccc(C(=O)C(CN2CCOCC2)c2ccccc2)cc1 (configuration not stated)	-3.0	-1.3	-5.1	11.7	46.2*	-6.4	9.7	97.3*
O=C(NC(NC1CCS(=O)(=O)C1)C(Cl)(Cl)Cl)c1ccc(Br)cc1 (configuration not stated)	18.2	23.9	14.8	8.6	36.0*	-2.2	0.8	24.3*
CCOc1ccc(CN2CCN(CC(O)Cn3c4ccccc4c4ccccc43)CC2)cc1 (configuration not stated)	0.4	14.2	-0.3	3.8	2.3	24.7	/	/
CCOc1cc(-c2nc3ccccc3s2)ccc1O	-54.6	-13.2	1.5	0.4	3.9	-11.5	/	/
C#CCOCCOCCOCCNc1nc(N2CCN(C(=O)[C@H]([C@@H](C)CC)n3cc([C@@H](N)Cc4ccc(O)cc4)nn3)CC2)nc(N2CCN(C(=O)[C@H](Cc3cc4ccccc4[nH]3)n3cc([C@@H](N)C(C)CC)nn3)CC2)n1 (some centres not stated)	-17.9	2.0	-6.1	-2.5	2.0	34.4	/	/
Cc1cc2ccccn2c1C(=O)c1ccc([N+](=O)[O-])o1	-10.0	1.1	2.3	0.5	27.2*	3.1	-6.8	42.0*

High-throughput results: PubChem, The Scripps Research Institute Molecular Screening Center
